Compounds with a hit are over-represented: about 6.5% of the library has one in this group of screens.
HCMV antiviral – human cytomegalovirus inhibition; HFF cells, HCMV-luciferase reporter, 72 h; active compounds read low; activity change, negative = inhibition, % at 57.5 µM; hit rate 4.5% among 410,000; AID 1259415; in the data active means activity change below about -60%; inconclusive means no clear call, values can overlap the other calls; inactive means above about -39%
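After 16 h attachment at 37C, HFF cells received test compound and HCMV-luciferase (1 PFU/cell); reporter luminescence read 72 h later, data normalized against buffer-only and known inhibitor Salinomycin.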
VACV Venus inh – inhibitors of vaccinia virus (Venus reporter). Vaccinia virus Venus reporter expression, fluorescence. Potency, µM (highest dose often 36.5 µM), for inactives: at the highest dose activity change, negative = inhibition, hits mostly inhibitors. hit rate 0.46% among 330,000; calls by dose curve; tested in A549 cells; further: potency means the concentration at half of the fitted maximal effect; nearly all actives have a fitted effect of over 30% in size
MARV entry inh – Marburg virus entry inhibition; AID 540276; Potency, µM (highest dose often 37.8 µM), inactives show at the top dose activity change, negative = inhibition, most hits filed as inhibitors; Marburg virus pseudotyped entry inhibition, cell reporter; hit rate 1.8% among 300,000; calls by dose curve; tested in HEK293 cells; further: potency means the concentration at half of the fitted maximal effect
Lassa entry inh – Lassa virus entry inhibition. Lassa virus pseudotype entry inhibition, cell reporter. Potency, µM (titrated, usually from 37.9 µM), for the others: at the highest dose activity change, negative = inhibition, usual class: inhibitors. hit rate 1.2% among 300,000; calls by dose curve; tested in HEK293 cells; further: potency means the concentration at half of the fitted maximal effect; nearly all actives have a fitted effect of over 50% in size
Vaccinia mCherry – vaccinia inhibition (mCherry reporter); hit rate 0.63% among 310,000; AID 720579; Vaccinia virus mCherry reporter infection, fluorescence; Potency, µM (titrated, usually from 36.5 µM), without a hit: at the highest dose activity change, negative = inhibition, usual class: inhibitors; calls by dose curve; tested in A549 cells; further: potency means the concentration at half of the fitted maximal effect; nearly all actives have a fitted effect of over 35% in size
FMDV antiviral – blocks foot and mouth disease virus; hit rate 1.2% among 410,000; FMDV antiviral cell-based qHTS; Potency, µM (doses to about 57.9 µM), for the others: at the highest dose activity change, negative = inhibition, usual class: inhibitors; calls by dose curve; tested in HEK293T cells; further: read-out not given here; potency means the concentration at half of the fitted maximal effect; nearly all actives have a fitted effect of over 45% in size
Active calls of the source: *; [ ] = another dose, or the depositor's remark. On the % scale 0 is the no-effect control and ±100 the full control effect.

For N=c1n(Cc2ccc(Cl)cc2)c2ccccc2n1CC(O)COc1ccccc1 (stereo not given) the results were HCMV antiviral -102*, VACV Venus inh inconclusive, MARV entry inh inconclusive, Lassa entry inh inconclusive, Vaccinia mCherry 28µM* and FMDV antiviral inconclusive.
Screening CN(C)S(=O)(=O)c1ccc(C(=O)Nc2cc(S(=O)(=O)Nc3ccccc3Cl)ccc2N2CCCCC2)cc1 returned HCMV antiviral -27, VACV Venus inh -6%, MARV entry inh -11%, Lassa entry inh 5.2µM*, Vaccinia mCherry -16% and FMDV antiviral 6%.
For COc1cc(-c2noc(C)c2C#CCCN2C(=O)c3ccccc3C2=O)cc(OC)c1OC the results were VACV Venus inh -7% and Vaccinia mCherry -15%.
`Cc1ccc(C)c(CN2C(=O)c3ccccc3Sc3ccc(C(=O)NCc4ccco4)cc32)c1` gave HCMV antiviral -69*, VACV Venus inh -18%, Lassa entry inh inconclusive, Vaccinia mCherry -16% and FMDV antiviral -23%.
For CCOc1c(Cl)cc(CNc2ccc(S(N)(=O)=O)cc2)cc1OC the results were HCMV antiviral inconclusive, VACV Venus inh -29%, MARV entry inh 0%, Lassa entry inh inconclusive, Vaccinia mCherry inconclusive and FMDV antiviral inconclusive.
For CCN1CCN(c2cc(C)c3cc(NC(=S)N4CCN(c5ccccc5)CC4)ccc3n2)CC1 the results were HCMV antiviral -61*, VACV Venus inh -2%, MARV entry inh inconclusive, Lassa entry inh -12%, Vaccinia mCherry -15% and FMDV antiviral 9%.
For O=C(c1ccccc1)[C@@H]1O[C@H]1c1ccc(-c2ccccc2)cc1 the results were FMDV antiviral 29%.
`Cc1ccc(SCc2cc(=O)[nH]c(Nc3nc(C)c4cccc(C)c4n3)n2)cc1` gave HCMV antiviral 65, VACV Venus inh -6%, MARV entry inh 9.2µM*, Lassa entry inh -51%[14.3 µM], Vaccinia mCherry -7% and FMDV antiviral 22%.
`COc1ccccc1-c1ccnc(-n2ncc(C(=O)N3CCN(C4CCCC4)CC3)c2-c2ccco2)n1` gave VACV Venus inh -7%, Vaccinia mCherry -19% and FMDV antiviral 0%.
CCN1CC(CN(C)Cc2cn(-c3ccc(C)cc3)nc2-c2cccc(C)c2)CC1=O (stereo not given) was read as HCMV antiviral 13, VACV Venus inh -17%, MARV entry inh 11µM*, Lassa entry inh inconclusive, Vaccinia mCherry inactive and FMDV antiviral -1%.
Screening C[C@H]1O[C@@H](O[C@H]2[C@@H](O)C[C@H](O[C@H]3[C@@H](O)C[C@H](O[C@H]4CC[C@@]5(C)[C@H](CC[C@@H]6[C@@H]5CC[C@]5(C)[C@@H](C7=CC(=O)OC7)CC[C@]65O)C4)O[C@@H]3C)O[C@@H]2C)C[C@H](O)[C@@H]1O returned VACV Venus inh 0.089µM*, MARV entry inh 0.058µM*, Lassa entry inh 0.21µM*, Vaccinia mCherry 7.1µM* and FMDV antiviral inconclusive.
`COc1cc(=O)n2c(c1C(=O)N(C)C(C)c1ccco1)CCN(C(=O)c1ccc(C(C)=O)cc1)CC2` (stereo not given) gave VACV Venus inh 0%, Vaccinia mCherry inactive and FMDV antiviral -9%.
Screening CC(=O)Nc1cccc(-c2cc3c(c4c2ccn4C)C2CCC3C2)c1 (stereo not given) returned Lassa entry inh 4%[46.1 µM].
Screening CCC(=O)NC(C)c1cc(Cl)c2cccnc2c1O (stereo not given) returned HCMV antiviral -97* and FMDV antiviral 0%.
CCn1c(CN2CCN(c3cccc(Cl)c3)CC2)nc2c1c(=O)[nH]c(=O)n2C was read as HCMV antiviral -19, VACV Venus inh -6%, MARV entry inh -10%[46.1 µM], Lassa entry inh inconclusive, Vaccinia mCherry -10% and FMDV antiviral -17%.
For Cc1cc(N2CC(C)OC(C)C2)n2cc(-c3ccccc3)nc2n1 (stereo not given) the results were HCMV antiviral -99*, VACV Venus inh -2%, MARV entry inh 5%[46.1 µM], Lassa entry inh -4%, Vaccinia mCherry inactive and FMDV antiviral 4%.
For Cc1ccccc1C1=NOC2CN(C(=O)/C=C/c3ccccc3)CC12 (stereo not given) the results were HCMV antiviral -11.
For C[C@]12CC[C@H]3[C@@H](CC[C@]4(O)C[C@@H](O)CC[C@]34C=O)[C@@]1(O)CC[C@@H]2C1=CC(=O)OC1 the results were HCMV antiviral -99*, VACV Venus inh 1µM*, Vaccinia mCherry 1µM* and FMDV antiviral inconclusive.
For Cn1cnnc1SCC(=O)c1c(N)n(Cc2ccccc2)c(=O)n(C)c1=O the results were HCMV antiviral -64*, VACV Venus inh -4%, MARV entry inh -10%[46.1 µM], Lassa entry inh 0%, Vaccinia mCherry -7% and FMDV antiviral 4%.

Screening results deposited in PubChem BioAssay by National Center for Advancing Translational Sciences (NCATS).
